Reference: PubChem BioAssay (NCATS)
Records with an inconclusive call do not appear. Where a call stands in place of a potency, no number is given. The source made the active and inactive calls. Calls come from the whole dose curve; as a rule, active = well fitted inhibition curve with a large enough effect; inconclusive = small, poorly fitted or top-dose-only effect; inactive = no such curve, though single readings can be large or run the other way.

Assay: qHTS for Inhibitors of the Aldehyde Dehydrogenase Family (ALDH1A2, ALDH1A3, ALDH2, ALDH3A1) (AID 2061307); note: nearly all actives have a fitted effect of over 50% in size; for potency: test system not described further here
Details: ALDH inhibition qHTS; series mostly up to 50.3 µM
Potency is the fitted concentration of half-maximal effect.

Compound	Potency
CCn1c(=O)cc(OCC(=O)N2CCN(c3cccc(Cl)c3)CC2)c2ccccc21	inactive
Cc1ccccc1Cn1cnc2cc(-c3cccc(NC(=O)Cc4ccccc4)n3)ccc21 (tested in a mixture with another compound)	inactive
O=C(Nc1nncs1)c1ccn(-c2ccc(F)cc2)n1	inactive
COc1cccc(Nc2nc(C)c(C(=O)Nc3ccccc3)s2)c1	inactive
Cc1ccc(C)n1-c1sccc1C#N	7.12 µM (active)
O=C(Nc1cccc(S(=O)(=O)N2CCOCC2)c1)c1ccc(CN2CCc3ccccc3C2)cc1	3.98 µM (active)
Cc1c(Cl)cccc1-n1c(CCC(=O)O)ccc1-c1cccs1	6.34 µM (active)
CCOc1ccccc1NC(=O)c1nn(-c2ccc(OC)cc2)c(=O)c2c1c1ccccc1n2C	inactive
Cc1ccccc1C(=O)N1CCc2cc(-c3nc(NC(=O)CC4CCOCC4)sc3C)ccc21	4.47 µM (active)
Cn1cc2c(=O)n(-c3ccccc3)c(SCc3cccc(F)c3)nc2n1	inactive
Oc1[nH]c2ccccc2c1N=NC(=S)Nc1cccnc1	inactive
N#Cc1ccsc1NC(=O)c1ccn(-c2ccccc2F)n1	1 µM (active)
Cn1ccc(=Nc2ccc(NC(=O)c3ccc(N=c4ccn(C)c5ccc([N+](=O)[O-])cc45)cc3[N+](=O)[O-])cc2)cc1	5.65 µM (active)
CC/C=C\C/C=C\C/C=C\C/C=C\C/C=C\C/C=C\CCC(=O)NCCN(C)C	inactive
O=C(Nc1cccc(-c2ccc(N3CCOCC3)nn2)c1)Nc1ccccc1C(F)(F)F	inactive
N#Cc1nc(-c2cccc3ccccc23)oc1NCCC1CNC1	15.8 µM (active)
O=C(N/N=C/c1ccc(Sc2nc3ccccc3s2)o1)c1cccc(F)c1	0.896 µM (active)
Cc1cnc(Cl)nc1NCc1ccc(-n2ccnn2)cc1	inactive
O=[N+]([O-])c1cccnc1S(=O)(=O)c1ccccc1	inactive
COc1ccc(-n2ccc(C(=O)Nc3cccnc3OC)n2)cc1	inactive

Compound	Potency
CN(C)c1ccc(C(=O)Nc2nnc(C3=COCCO3)o2)cc1	inactive
O=C1CCc2ccc(NC(=O)c3ccn(-c4ccccc4F)n3)cc2N1	inactive
O=C(O)c1cccc(S(=O)(=O)N2CCC(n3nnc4cc(C(F)(F)F)ccc43)CC2)c1	inactive
O=C(NCc1ccc(F)cc1)c1nc(-c2ccc(F)cc2)c2ccccn12	inactive
Nc1ccc(Cn2ccc3c4c(N)nc(N)nc4ccc32)cc1	inactive
CS(=O)Cc1cccc(C(=O)Nc2cccc3cccnc23)c1 (stereo not given)	inactive
Cc1nn(-c2ccc(C(F)(F)F)cn2)c(C)c1CC(=O)Nc1ccc(C(N)=O)cc1	inactive
COc1ccc(-n2c(C)c(C(C)=O)c3cc(OC)ccc32)cc1	inactive
O=C(N/N=C/c1ccc(Sc2ccccn2)s1)c1cccc(F)c1	15.9 µM (active)
Cc1ccc(NS(=O)(=O)c2cc(N[C@@H](C)CO)cc3c2NC(=O)CC3)cc1C	inactive
CC(=O)N1CCC(Nc2ncnc3scc(-c4ccccc4)c23)CC1	6.31 µM (active)
CCOC(=O)COc1ccc2c(c1)c(C(=O)c1ccccc1)c(C)n2-c1ccc(OC)cc1	inactive
COc1ccc(NC(=S)N=Nc2c(O)[nH]c3ccccc23)cc1	inactive
O=C(O)c1ccc(-c2ccc3ncnc(NCc4cccs4)c3c2)o1	inactive
O=C(c1cccc(F)c1)N1CCCC2(CCN(C(c3ccccc3)c3ccccc3)C2)C1 (stereo not given)	inactive
COc1ccc(-n2cc(-c3ccc4c(c3)OCO4)n(CC(=O)Nc3cccc(C)c3)c2=O)cc1	inactive
Cc1ccc(-c2ocnc2C(=O)N(C)Cc2cccc(C(N)=O)c2)cc1	inactive
CCOc1ccccc1-n1c(CN2CCN(C(=O)c3ccco3)CC2)nc2cc(OC)c(OC)cc2c1=O	inactive
O=C(CSc1nnc(-c2ccccn2)o1)Nc1ccc2c(c1)OCCO2	11.3 µM (active)
COc1cccc2cc(C(=O)Nc3ccc(F)c(F)c3)c(=O)oc12	inactive
